# The whole screen tested about 2,300 compounds, of which about 20 (0.9%) were called active. For the sample, actives were picked, then their nearest neighbours and some compounds at random. Unmarked numbers belong to inactive results.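 Rule for the calls: active = mean activation across replicates above 26.72%, the hit cutoff set for this confirmation screen; inactive = the rest.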
# Target: G-protein coupled receptor 151 (Homo sapiens) (UniProt Q8TDV0)
# Test: GPR151 activators, triplicate retest, confirmation, cell-based, PathHunter beta-arrestin, luminescence, set 2 (AID 1508608);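 note: 0% = plate median of compound wells and 100% = EA reagent high control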
# Settings: GPR151 PathHunter beta-arrestin cells, 90 min, at 11.2 µM, stronger effect = higher value; 100% = signal from added EA reagent unless noted
# Sequence of G-protein coupled receptor 151 (Homo sapiens) (Q8TDV0 whole entry, looked up): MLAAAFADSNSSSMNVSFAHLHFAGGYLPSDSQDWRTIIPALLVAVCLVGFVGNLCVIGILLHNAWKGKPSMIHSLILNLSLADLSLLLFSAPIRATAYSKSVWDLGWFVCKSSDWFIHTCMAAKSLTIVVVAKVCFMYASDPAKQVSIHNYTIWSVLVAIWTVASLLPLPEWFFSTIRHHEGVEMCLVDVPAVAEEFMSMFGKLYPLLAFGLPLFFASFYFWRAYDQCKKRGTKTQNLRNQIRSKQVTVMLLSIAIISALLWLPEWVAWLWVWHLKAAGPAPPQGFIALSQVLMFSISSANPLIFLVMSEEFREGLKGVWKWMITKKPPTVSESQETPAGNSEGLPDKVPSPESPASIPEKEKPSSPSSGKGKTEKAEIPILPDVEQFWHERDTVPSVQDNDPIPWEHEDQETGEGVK
row,SMILES,activation
1,CCn1c(/C=C/C=C2\N(C)c3ccccc3C2(C)C)[n+](Cc2ccccc2)c2ccccc21,35.2% (active)
2,CC[n+]1c(/C=C/C=C2\N(C)c3ccccc3C2(C)C)n(-c2ccccc2)c2ccc(C)cc21,19.5%
3,C[C@@H]1O[C@@H](O[C@H]2C[C@@H](O)[C@]3(CO)[C@H]4[C@H](O)C[C@]5(C)[C@@H](C6=CC(=O)OC6)CC[C@]5(O)[C@@H]4CC[C@]3(O)C2)[C@H](O)[C@H](O)[C@H]1O,13.4% [setting not given]
4,CCCCn1c(C)c(C(=O)OCC)c2cc(OC(=O)CCC)c3ccccc3c21,1.16%
5,O=C(Nc1ccc(Cl)cc1C(=O)c1ccccc1)c1cc([N+](=O)[O-])ccc1Cl,-4.58%
6,CCCCOc1ccc(C(=O)Nc2ccc(Cl)cc2C(=O)c2ccccc2)cc1,-0.96%
7,CCOC(=O)c1nc2ccccc2c(=O)n1-c1ccc(C)cc1Br,-0.06%
8,CC[n+]1c(/C=C/C=C2\N(C)c3ccccc3C2(C)C)n(-c2ccccc2)c2cc(Cl)ccc21,13.7%
9,C[C@H]1CC[C@@H]2[C@@H](C)[C@H]3[C@H](CC4[C@@H]5CC=C6CC(O[C@@H]7O[C@H](CO)C(O[C@@H]8O[C@@H](C)[C@H](O)[C@@H](O)[C@H]8O)[C@H](O)[C@H]7O[C@@H]7O[C@@H](C)[C@H](O)[C@@H](O)[C@H]7O)CC[C@]6(C)[C@H]5CC[C@@]43C)N2C1 (stereo not given in full),81.8% (active)
10,COCCOC(=O)C1=C(C)OC(N)=C(C#N)C12C(=O)N(CC(=O)OC)c1ccccc12 (stereo not given),-4.79%

# — PubChem BioAssay AID1508608 (The Scripps Research Institute Molecular Screening Center, 2020)
